The record followed here is PubChem BioAssay AID2685 (National Center for Advancing Translational Sciences (NCATS), 2010).

Molecules are shown by their SMILES. In all, about 320,000 compounds went through this assay and about 2,100 (0.66%) were called active. Roughly 53% stayed inconclusive and do not appear here. Calls come from the whole dose curve; as a rule, active = well fitted inhibition curve with a large enough effect in the signal ratio, with a control signal flat (not every such curve was filed as active); inconclusive = small, poorly fitted or top-dose-only effect, or effect the other way, or a change in a side signal; inactive = flat fitted curve, though single readings scatter; the % refers to the signal ratio. Many of the other results were omitted from the sample, so actives are more common in it than they were.
Potency is the fitted concentration of half-maximal effect.

The experiment in a line: qHTS Assay for Lipid Storage Modulators in Drosophila S3 Cells.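 For cell number change: cells counted by Cell Tracker Red CMTPX staining in the red channel.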 For lipid storage change, negative = inhibition: % is set by controls: 0 for no effect and ±100 for the full control effect. The settings on record: BODIPY lipid droplet fluorescence, 18-24 h, cells fed with added oleic acid; cell number change: measured here: cell count max response; series mostly up to 46.1 µM; lipid storage change, negative = inhibition: at the top concentration. In a few lines:
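Drosophila S3 cells loaded with oleic acid (400 uM, as added) and compounds at several concentrations; lipid droplets imaged by 488-nm laser-scanning cytometry, 500–530 nm intensity and object ratio to cell channel. Percent activity normalized to 20 uM Triacsin C.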
Background: qHTS replaces the single test concentration by a dilution series.
As for `N#C/C(=C/c1cccc([N+](=O)[O-])c1)C(=O)Nc1ccccc1O`, the “lipid storage change, negative = inhibition” value was 1.09% (inactive) and the cell number change was found to be 0.725%. For `Cc1ccc(S(=O)(=O)N(C)C)cc1NC(=O)COC(=O)c1ccc2c(c1)OCCO2`, the compound was called inactive and the cell number change came to -1.35%. `CCOC(=O)C(=CNc1ccc(C(F)(F)F)cc1)C(=O)OCC`: the “lipid storage change, negative = inhibition” value was 9.49% (inactive) and the cell number change is 11.9%. Taken in the same sequence, the figures for `CC(=O)Nc1cc(C(F)(F)F)ccc1N1CCOCC1` were 1.01% (inactive) and 3.32%.

Take `CN1CCN(NC(=O)Nc2ccc(Br)cc2)CC1`: the “lipid storage change, negative = inhibition” value was 2.95% (inactive).

Turning to `O=C(Nc1ccc2c(c1)OCCO2)c1ccc(Cl)c([N+](=O)[O-])c1`, the Potency was 16.4 µM (active) and the cell number change is -0.392%. For the compound `CCOc1ccc(-c2cc(C(=O)OC)nc3c2c(=O)n(C)c(=O)n3C)cc1`, the “lipid storage change, negative = inhibition” value is -8% (inactive) and the cell number change stood at 0.241%. For `COc1cccc(NC(=O)c2ccc3nc(C)sc3c2)c1`, the outcome was inactive and the cell number change is 0.275%. For the compound `Cc1nc2cc(NC(=O)C3COc4ccccc4O3)ccc2s1` (configuration not stated), the “lipid storage change, negative = inhibition” value is 0.94% (inactive) and the cell number change was 3.18%. In the case of `CCOCCCNC(=S)N(Cc1ccccc1)Cc1nc2ccccc2c(=O)[nH]1`, the Potency is 0.92 µM (active) and the cell number change was 5.59%. Regarding `CCN1C(=O)[C@H]2[C@@H](c3ccc(-c4ccc(OC)cc4)cc3)N[C@@](CC(C)C)(C(=O)OC)[C@H]2C1=O`, the “lipid storage change, negative = inhibition” value is -25.2% (inactive) and the cell number change was 12.8%. With `CCOc1ccc(NS(=O)(=O)c2ccc(C(=O)N3CCCC(C)C3)cc2)cc1` (configuration not stated), the “lipid storage change, negative = inhibition” value is 18.3% (inactive) and the cell number change was found to be 20.5%. Take `Cc1ccc(-c2c(C(=O)Nc3ccccc3C)c(C)[nH]c(=S)c2C#N)o1`: the “lipid storage change, negative = inhibition” value was -6.96% (inactive) and the cell number change turned out to be 5.19%. With `CC(=O)N1c2ccccc2NC2=C(C(=O)CCC2)C1c1ccc(F)cc1` (configuration not stated), the “lipid storage change, negative = inhibition” value was 0.776% (inactive) and the cell number change is 1.82%. In the case of `CCOC(=O)c1cc2c(=O)n3cccc(C)c3nc2n(CCCOC)c1=NC(=O)c1cccnc1`, the “lipid storage change, negative = inhibition” value was -13.8% (inactive) and the cell number change is -8.27%. With `CC(=O)Nc1ccc(OC(=O)c2cc([N+](=O)[O-])ccc2Cl)cc1`, the “lipid storage change, negative = inhibition” value was -0.987% (inactive). On to `CCC1(c2ccc(F)cc2)NC(=O)N(CC(=O)N2CCOCC2)C1=O` (configuration not stated), for which the outcome was inactive and the cell number change is -2.03%. On to `CN(C)S(=O)(=O)c1ccc2c(c1)Cc1cc(S(=O)(=O)N(C)C)ccc1-2`, for which the “lipid storage change, negative = inhibition” value was -3.2% (inactive) and the cell number change is 7.91%.

As to `CCOc1cc(C(=O)NCC2CCCO2)cc(OCC)c1OCC` (configuration not stated), the compound was called inactive. With `CCCS(=O)(=O)c1nc(S(=O)(=O)c2ccc(C)cc2)c(NCCCN(C)C)s1`, the “lipid storage change, negative = inhibition” value is 1.35% (inactive) and the cell number change is 6.73%. As to `Nc1c(Cl)cc(C2=NCCn3nc4cc([N+](=O)[O-])ccc4c32)cc1Cl`, the Potency is 5.17 µM (active) and the cell number change was 13.3%.

Consider `Cc1[nH]c(=S)c(C#N)c(-c2ccccc2)c1C(=O)Nc1ccccc1`, for which the Potency was 7.31 µM (active) and the cell number change is -24.7%. As for `Fc1ccc(-c2ccc(/C=N/n3cnnc3)o2)cc1`, the Potency is 10.3 µM (active) and the cell number change is -15.7%. For `Cc1cc2nc(NC3=NCN(CCN4CCOCC4)CN3)nc(C)c2cc1C`, the “lipid storage change, negative = inhibition” value is 9.9% (inactive) and the cell number change was -6.7%.

On to `COc1ccc(/C=N/S(=O)(=O)c2ccc(C)cc2)cc1`, for which the “lipid storage change, negative = inhibition” value was -20.7% (inactive).

Take `CSc1nc(=S)n(-c2ccccc2)c(C)c1C(C)=O`: the “lipid storage change, negative = inhibition” value is -5.3% (inactive) and the cell number change was -14.2%. Turning to `O=C(COC(=O)c1ccc(Br)o1)NCCc1ccccc1`, the “lipid storage change, negative = inhibition” value is -3.74% (inactive) and the cell number change was found to be 14.1%. The matching figures for `COc1ccc(Cl)cc1NC(=S)NC(=O)c1ccco1`: 17.2% (inactive) and 1.24%.

For the compound `Cc1cc(C)c(NC(=O)c2cc(C(=O)O)ccc2C(=O)O)c([N+](=O)[O-])c1`, the “lipid storage change, negative = inhibition” value was 2.67% (inactive) and the cell number change was 2.4%. The matching figures for `O=C(O)CC12CC3CC(C1)CC(n1ncc(NCc4ccc5c(c4)OCO5)c(Cl)c1=O)(C3)C2`: 2.72% (inactive) and 16.3%. Regarding `Cn1c(=O)c2c(nc(NCCCO)n2CCc2ccccc2)n(C)c1=O`, the “lipid storage change, negative = inhibition” value was -17.7% (inactive) and the cell number change was -21.6%. As for `COc1ccc(-c2cc(CNC(=O)CCl)on2)cc1`, the “lipid storage change, negative = inhibition” value was 3.41% (inactive) and the cell number change was 8.76%. With `Cc1nc2c(sc(=S)n2Cc2ccco2)c(=O)n1CC(=O)Nc1ccccc1Cl`, the compound was classed as inactive and the cell number change was 8.56%.

For `COc1ccc(OC)c(NC(=O)CCCc2ccccc2)c1`, the result was inactive and the cell number change was 8.01%.

`O=C(Nc1ccc(Cl)cc1)NN1CC(=O)N(c2cccc(C(F)(F)F)c2)CC1=O`: the “lipid storage change, negative = inhibition” value is -5.06% (inactive) and the cell number change is -8.1%. Turning to `CCOc1ccc(S(=O)(=O)NCC2CCCO2)cc1NC(=O)c1ccccc1F` (configuration not stated), the result was inactive and the cell number change is 23.9%. Consider `CCOc1ccc(/C=C2\SC(=S)N(CCC(=O)Nc3ccc(C(=O)O)cc3)C2=O)cc1`, for which the “lipid storage change, negative = inhibition” value was -6.54% (inactive) and the cell number change is 8.29%. Take `CCOc1ccc(S(=O)(=O)Nc2nc3ccccc3nc2-n2ccc(=NC(=O)c3ccccc3C)cc2)cc1`: the “lipid storage change, negative = inhibition” value is -19.1% (inactive) and the cell number change stood at -0.599%. Take `CN(C)C(=O)NC(Nc1ccc(Cl)cc1Cl)C(Cl)(Cl)Cl` (configuration not stated): the outcome was inactive.

Consider `COC(=O)c1ccc(Cl)c(NC(=O)CN2CCN(Cc3ccccc3)CC2)c1`, for which the “lipid storage change, negative = inhibition” value is -0.436% (inactive) and the cell number change was 2.04%.

Take `Cc1oc(/N=C/c2cccc([N+](=O)[O-])c2)c(C#N)c1C`: the Potency is 16.4 µM (active) and the cell number change was -19.3%. Take `CC1(C)c2ssc(=S)c2-c2ccccc2N1C(=O)c1ccco1`: the Potency is 8.2 µM (active) and the cell number change came out at 1.38%. For `COc1cc(C)nc(NCc2ccccc2)n1`, the result was inactive. For `CCOc1ccc(-n2ccnc(SCC(=O)NC3CCCC3)c2=O)cc1`, the compound was classed as inactive. Take `COc1ccc(C)cc1S(=O)(=O)N1CCCCC1`: the compound was classed as inactive and the cell number change was 6.88%.

As to `CC(C)C(NC(=O)c1ccco1)C(=O)NCc1ccc(C(=O)O)cc1` (configuration not stated), the Potency was 6.51 µM (active) and the cell number change is -31.6%. Regarding `CCN(CC)CCCN1C(=O)C2C(C(=O)Nc3ccc(C(C)C)cc3)C3C=CC2(O3)C1C(=O)NC1CCCCC1` (configuration not stated), the Potency was 16.4 µM (active) and the cell number change turned out to be 8.06%.
